TGFb SMAD3 inh: inhibitors of TGF-b signaling. 410,000 compounds, 1.2% hits. Potency, µM (titrated, usually from 46.1 µM), for the others: at the top dose activity, negative = inhibition, usual class: inhibitors. AID 588855. HepG2 CAGA-GFP TGF-b/SMAD3 reporter, GFP fluorescence, 18 h; TGF-beta stimulated, 500 pg/mL final; note: % is set by controls: 0 for no effect and ±100 for the full control effect; nearly all actives have a fitted effect of over 65% in size
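Cell-based qHTS in HEPG2 carrying a CAGA-GFP Smad reporter; compounds added before 500 pg/mL final TGF-beta, 18 h incubation at 37 degrees C, GFP fluorescence quantified per cell by imaging cytometry.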
HepG2 tox: kills HepG2 cells in TGF-b inhibitor counter-screen. HepG2 CAGA-GFP viability, ATP luminescence, 18 h. Potency, µM (series often up to 46.1 µM), without a hit: at the highest dose activity change, negative = cytotoxicity, usual class: cytotoxic. 410,000 compounds, 0.76% hits
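HepG2 CAGA-GFP cells (1000/well, DMEM with 1% FBS) received compound, then TGF-beta at 500 pg/mL final, and were incubated 18 hours at 37 degrees C. Viability was read by CellTiter-Glo luminescence. Media-only wells were set as complete cell-killing and DMSO as no toxicity.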
ATXN2 expr inh: inhibitors of ATXN2 expression; HEK-293 ATXN2-luciferase reporter, luminescence, 24 h; Potency, µM (doses to about 57 µM), without a hit: at the top dose activity change, negative = inhibition, usual class: inhibitors; 360,000 compounds, 0.72% hits; AID 1745845; note: % is set by controls: 0 for no effect and ±100 for the full control effect; nearly all actives have a fitted effect of over 55% in size
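qHTS (up to 57 uM final) was run with 24 h compound exposure of reporter cells at 37 °C. Each well was multiplexed: SteadyGlo luminescence measured ATXN2-luciferase expression after a fluorogenic Gly-Phe-AFC viability readout (25 uM final).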
KB-3-1 tox: kills parental KB-3-1 adenocarcinoma cells | KB-3-1 viability, CellTiter-Glo ATP luminescence, 72 h | Potency, µM (doses to about 46.1 µM), usual class: cytotoxic | 400,000 compounds, 1.4% hits | AID 1347075; note: % is set by controls: 0 for no effect and ±100 for the full control effect; nearly all actives have a fitted effect of over 60% in size
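KB-3-1 cells, DMEM (no phenol red) + 10% FBS; compound by pin transfer, 72 h, 37 °C. Readout: CellTiter-Glo luminescence after 10 min. Data normalized, curve-fitted.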
S2 tox: reduces viability in counter-screen for ATXN expression inhibitors; AID 651635; S2 cells (HEK-293 line with an ATXN2-luciferase reporter) viability, CellTiter-Fluor protease fluorescence, 24 h; Potency, µM (doses to about 56.7 µM), actives largely listed as cytotoxic; 400,000 compounds, 0.49% hits; note: nearly all actives have a fitted effect of over 40% in size
KB-V1 MDR tox: KB-V1 MDR subline cytotoxicity. KB-V1 MDR cells viability, CellTiter-Glo, 72 h. Potency, µM (doses to about 46.1 µM), most hits filed as cytotoxic. 400,000 compounds, 3.4% hits; note: % is set by controls: 0 for no effect and ±100 for the full control effect; nearly all actives have a fitted effect of over 60% in size
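Drug-selected KB-V1 cells, grown in DMEM lacking phenol red with 10% FBS, receive compound titrations; after three days at 37 degrees C, surviving cell ATP is quantified by CellTiter-Glo luminescence and responses normalized and curve-fitted.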
The depositor's hits bear a star. A selection: hits, their analogues and other compounds. The true share with any hit is near 5.9%. Calls come from the whole dose curve; as a rule, active = well fitted curve in the direction sought with a large enough effect; inconclusive = small, poorly fitted or top-dose-only effect, or another doubt; inactive = no such curve, though single readings can be large; an effect the other way counts as inactive or inconclusive. Potency is the fitted concentration of half-maximal effect.

Clc1cccc(Cc2c(-c3ccco3)nc3ccc(Br)cn23)c1 was read as TGFb SMAD3 inh 12.6µM*, HepG2 tox -115.0%, ATXN2 expr inh inconclusive, KB-3-1 tox inactive and KB-V1 MDR tox inactive.
`c1ccc(-c2cn(-c3ccccc3)c3[n+]2CCCS3)cc1` gave TGFb SMAD3 inh -3.2%, HepG2 tox 5.9%, ATXN2 expr inh -4.6%, KB-3-1 tox inconclusive, S2 tox inactive and KB-V1 MDR tox inactive.
For Cc1cc(Cl)ccc1Nc1ncnc2onc(C)c12 the results were TGFb SMAD3 inh -10.8%, HepG2 tox 1.5%, ATXN2 expr inh -1.5%, KB-3-1 tox inactive, S2 tox inactive and KB-V1 MDR tox inconclusive.
For Cc1ccc(-n2nc(C)c3c(C)c(CCC(=O)NCc4ccccc4Cl)c(C)nc32)cc1C the results were TGFb SMAD3 inh -25.9%, HepG2 tox -10.3%, ATXN2 expr inh 3.9%, KB-3-1 tox inactive, S2 tox inactive and KB-V1 MDR tox inactive.
COc1ccc(Cl)cc1NC(=O)Cn1cc(S(=O)(=O)Cc2cccc(Cl)c2)c2ccccc21 was read as TGFb SMAD3 inh inconclusive, HepG2 tox 4.9%, KB-3-1 tox inconclusive and KB-V1 MDR tox inconclusive.
For O=C1C(Cc2ccccc2)Nc2ncnc(N3CCc4ccccc4C3)c2N1Cc1ccc(Cl)cc1 (stereo not drawn) the results were TGFb SMAD3 inh 17.8µM*, HepG2 tox -19.7%, ATXN2 expr inh inconclusive, KB-3-1 tox inactive, S2 tox inconclusive and KB-V1 MDR tox 25.9µM*.
CCOc1ccc(CCNC(=O)C2Cc3ccccc3N2C(=O)CC)cc1OCC (stereo not drawn) was read as TGFb SMAD3 inh 0.1%, HepG2 tox 5.2%, ATXN2 expr inh 8.0%, KB-3-1 tox inactive, S2 tox inactive and KB-V1 MDR tox inactive.
`Cc1ccc(N/N=C/c2cccnc2)cc1` gave TGFb SMAD3 inh 2.4%, HepG2 tox -1.4%, ATXN2 expr inh 50.2%, KB-3-1 tox inconclusive, S2 tox inconclusive and KB-V1 MDR tox 20.6µM*.
For CCc1ccc(CN2C(=O)CCC2(C)C(=O)NC2CCCC2)cc1 (stereo not drawn) the results were TGFb SMAD3 inh -18.3%, HepG2 tox -24.6%, ATXN2 expr inh -3.2%, KB-3-1 tox inactive, S2 tox inactive and KB-V1 MDR tox 20.6µM*.
For COC(=O)N/N=C/c1cn(Cc2ccc(F)cc2)c2ccccc12 the results were TGFb SMAD3 inh 5.01µM*, HepG2 tox -53.3%, ATXN2 expr inh -21.1%, KB-3-1 tox inactive, S2 tox inactive and KB-V1 MDR tox inactive.
Screening CCc1ccccc1NC(=O)C(C)n1c(=O)cc(C)c2c(C)nn(-c3ccccc3)c21 (stereo not drawn) returned TGFb SMAD3 inh 8.3%, HepG2 tox 2.4%, ATXN2 expr inh 6.5%, KB-3-1 tox inactive, S2 tox inactive and KB-V1 MDR tox inactive.
For O=C(NCCc1nnc2n1CCN(Cc1ccc(F)c(F)c1)CC2)c1ccoc1 the results were S2 tox inactive.
`Cc1cc(NC(=O)c2cnn(-c3ccccc3)c2-n2cccc2)ccc1Br` gave TGFb SMAD3 inh 2.5%, HepG2 tox -0.9%, ATXN2 expr inh 18.6%, KB-3-1 tox inactive, S2 tox inactive and KB-V1 MDR tox inconclusive.
For CC(=O)Nc1nc(-c2ccc3c(c2)CCN3S(C)(=O)=O)cs1 the results were TGFb SMAD3 inh 18.1%, HepG2 tox 6.9%, ATXN2 expr inh 53.2%, KB-3-1 tox inactive, S2 tox inactive and KB-V1 MDR tox inactive.
Screening O=C(NCc1ccco1)C1Cc2c(-c3cccc(F)c3)ccnc2O1 (stereo not drawn) returned TGFb SMAD3 inh -18.0%, HepG2 tox -21.3%, ATXN2 expr inh -9.4%, KB-3-1 tox 1.16µM*, S2 tox inactive and KB-V1 MDR tox 4.61µM*.
Screening O=c1c2ccccc2nc2c3ccccc3c3nncn3n12 returned TGFb SMAD3 inh 4.4%, HepG2 tox -8.1%, ATXN2 expr inh 8.8%, KB-3-1 tox inconclusive, S2 tox inactive and KB-V1 MDR tox 7.31µM*.
`O=c1[nH]c(=O)n([C@H]2O[C@H](CO)[C@@H](O)[C@@H]2O)cc1/C=C\Br` gave ATXN2 expr inh -8.8% and S2 tox inactive.
COc1ccc(CNC(=O)c2ccc3c(c2)N=C(C)c2c(C)ccc(C)c2S3)cc1 was read as TGFb SMAD3 inh inconclusive, HepG2 tox -22.2%, ATXN2 expr inh 2.4%, KB-3-1 tox 4.61µM*, S2 tox inconclusive and KB-V1 MDR tox 1.84µM*.
For COc1cccc(OC)c1C(=O)N1CC(C)OC(C)C1 (stereo not drawn) the results were TGFb SMAD3 inh 5.9%, HepG2 tox -1.5%, ATXN2 expr inh -6.3%, KB-3-1 tox inactive, S2 tox inactive and KB-V1 MDR tox inactive.
For Cc1nc(C)n(CC(=O)NCC2Cc3cc(-c4ccsc4)cc(Cl)c3O2)n1 (stereo not drawn) the results were S2 tox inactive.
Screening CN(C)S(=O)(=O)c1cccc(NC(=O)CSc2nc3ccccc3n2-c2ccccc2)c1 returned TGFb SMAD3 inh inconclusive, HepG2 tox -33.3%, ATXN2 expr inh -16.0%, KB-3-1 tox inconclusive, S2 tox inactive and KB-V1 MDR tox 2.31µM*.
Screening CCN(CC)S(=O)(=O)c1cccc(C(=O)NC2CCCCC2)c1 returned TGFb SMAD3 inh inconclusive, HepG2 tox -2.7%, ATXN2 expr inh 3.2%, KB-3-1 tox inactive, S2 tox inactive and KB-V1 MDR tox 18.4µM*.
O=C(C[n+]1cnn(CC(=O)c2ccc(Cl)cc2Cl)c1)c1ccc([N+](=O)[O-])cc1 was read as TGFb SMAD3 inh -11.1%, HepG2 tox -68.8%, ATXN2 expr inh -16.6%, KB-3-1 tox 18.4µM*, S2 tox inactive and KB-V1 MDR tox inactive.
Screening CCCCCCC[n+]1ccc(/C=C/c2c[nH]c3ccccc23)c2ccccc21 returned TGFb SMAD3 inh 7.08µM*, HepG2 tox 12.6µM*, KB-3-1 tox 7.31µM* and KB-V1 MDR tox inconclusive.
`COCCN(C)C(=O)c1cnn(-c2nccc(-c3cc(OC)ccc3OC)n2)c1C` gave S2 tox inactive.

Screening data as filed in PubChem BioAssay.
